Results filed as inconclusive are left out. Unmarked numbers belong to inactive results. The source made the active and inactive calls. The call rests on the fitted dose curve; in most records, active means well fitted inhibition curve with a large enough effect; inconclusive means small, poorly fitted or top-dose-only effect; inactive means flat fitted curve, though single readings scatter.
tested on: Zika virus NS2B-NS3 protease; assay: Primary screen GU AMC qHTS for Zika virus inhibitors (AID 1347154); details: Zika NS2B-NS3 unlinked protease, AMC fluorogenic substrate; series mostly up to 54.1 µM; activity change, negative = inhibition: at the top concentration;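 further: 0% = no-inhibitor control and -100% = no-enzyme control; nearly all actives have a fitted effect of over 70% in size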
How it was run: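 Unlinked Zika NS2B hydrophilic domain–NS3 protease complex at 25 nM in 10 mM Tris-HCl pH 8.0, 0.01% Tween 20, with an AMC peptide substrate. Fluorescence change (340/450 nm) over 15 min at room temperature, normalized to controls, fitted to 4-parameter Hill.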

Structure (SMILES) | activity change, negative = inhibition | Potency
Cc1cc(C)c(NC(=O)CN(CC(=O)O)CC(=O)O)c(C)c1Br | -1.94% | 
CC1(c2ccccc2)OC(C(=O)O)=CC1=O (configuration not stated) |  | inactive
CC(C)NC[C@@H](O)COc1ccc(CC(N)=O)cc1 | -3.99% | 
CC1CCc2cc(F)cc3c(=O)c(C(=O)O)cn1c23 (configuration not stated) | -1.11% | 
Cc1onc(-c2ccccc2)c1-c1ccc(S(N)(=O)=O)cc1 | -2% | 
Cc1c(C(=O)NCCO)[n+](=O)c2ccccc2n1[O-] | -5.63% | 
COc1nccnc1NS(=O)(=O)c1ccc(N)cc1 | 3.5% | 
C=CCSCC1Nc2cc(Cl)c(S(N)(=O)=O)cc2S(=O)(=O)N1 (configuration not stated) | -4.18% | 
Nc1ccncc1N | -1% | 
COc1ccc(Cc2cnc(N)nc2N)cc1OC | 0.915% | 
COc1ccc(O)cc1 | -1.98% | 
NS(=O)(=O)c1cc2c(cc1C(F)(F)F)NCNS2(=O)=O | -9.75% | 
CCCC(O)C(CC)CO (configuration not stated) | -2.12% | 
CC(=O)N(CC(O)CO)c1c(I)c(C(=O)NCC(O)CO)c(I)c(C(=O)NCC(O)CO)c1I (configuration not stated) | -2.08% | 
O=C(Cn1ccnc1[N+](=O)[O-])NCCO | -2.36% | 
O=C(O)CCCCC1CCSS1 (configuration not stated) | 4.5% | 
Nc1c2c(nc3c1CCC3)CCCC2 | 0.687% | 
NC(N)=NS(=O)(=O)c1ccc(N)cc1 | -1.46% | 
Nc1ncnc(Nc2ccccc2)n1 | -3.33% | 

Structure (SMILES) | activity change, negative = inhibition | Potency
Cc1c(N(C)C)c(=O)n(-c2ccccc2)n1C | -3.78% | 
OC(CCN1CCCC1)(c1ccccc1)C1CCCCC1 (configuration not stated) | -0.475% | 
CC1(C)S[C@@H]2[C@H](NC(=O)C(C(=O)O)c3ccccc3)C(=O)N2[C@H]1C(=O)O (some centres not stated) | -4.44% | 
O=C(O)CCC(=O)O | 2.01% | 
CCOC(N)=O | -4.18% | 
C=CCNC(N)=S | 1.33% | 
OCC(O)CS (configuration not stated) | -2.07% | 
CC(C)c1cc2c(cc1S(=O)(=O)O)[C@@]1(C)CCC[C@@](C)(C(=O)O)[C@@H]1CC2 | -2.63% | 
COC(=O)c1ccc(O)cc1 | 0.569% | 
CN(C/C=C/C#CC(C)(C)C)Cc1cccc2ccccc12 | -13.4% | 
CCCNC(C)C(=O)Nc1c(C)csc1C(=O)OC (configuration not stated) | -1.74% | 
O=C(O)C(S)C(S)C(=O)O (configuration not stated) | -3.88% | 
CCCCCCCCCCCCCCCCN | -3% | 
COCC(=O)Nc1c(I)c(C(=O)NCC(O)CO)c(I)c(C(=O)N(C)CC(O)CO)c1I (configuration not stated) | 1.15% | 
COC(=O)N/N=C/c1c[n+]([O-])c2ccccc2[n+]1[O-] | -10.9% | 
CC(=O)N1C[C@H](O)C[C@H]1C(=O)O | 1.65% | 
Nc1ncnc2c1ncn2[C@@H]1O[C@H](COP(=O)(O)O)[C@@H](O)[C@H]1O | 5.62% | 
CC[C@]12CCCN3CCc4c(n(c5ccccc45)[C@@](O)(C(=O)OC)C1)[C@@H]32 | 3.44% | 

Source: PubChem BioAssay (NCATS)
